Most compounds without a hit are left out; they make up all but 1.7% or so of the library.
HEK293 tox: cytotoxic in the GLP-1 receptor inverse agonist counter-screen | HEK293 cAMP-luciferase reporter cells, luminescence, 24 h | AID 624418 | Potency, µM (top dose mostly 38.3 µM), usual class: inhibitors | 0.13% of 410,000 active;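 further: loss of luciferase light is scored as toxicity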
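A 23 nL compound transfer followed 12 hours of cell culture at 37 deg C; exposure then lasted 24 hr. Luciferase assay detection reagent was dispensed and plates read for luminescence after a 12 min room-temperature wait.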
GLP-1R inv ag: acts as inverse agonist at human GLP-1 receptor; P43220; AID 624417; HEK293 GLP-1R CRE-luciferase, luminescence, 24 h; GLP-1R form is constitutively active; 1.6% of 410,000 active; Potency, µM (titrated, usually from 38.3 µM), hits mostly inhibitors; further: nearly all actives have a fitted effect of over 55% in size
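Cells are plated, allowed 12 hours at 37 deg C, then treated with compounds for 24 hr before luciferase detection reagent is added and luminescence is read after 12 min at room temperature. The HEK293 line carries constitutively active GLP-1R with a cAMP-responsive reporter.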
PTHR1 agonist: PTHR1 (human) receptor agonism; HEK293 GP2 PTHR1 cells, GloSensor cAMP luminescence, 1 h; Potency, µM (doses to about 115 µM), most hits filed as activators; 0.075% of 410,000 active; further: nearly all actives have a fitted effect of over 55% in size
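HEK-293-derived GP2 cells expressing PTHR1 and a GloSensor cAMP reporter, 3,000/well, plated overnight, given luciferin plus IBMX (each 0.5 mM as added) for 1 h at 37 °C, then compound for 1 h at 37 °C. Luminescence was read after 15 min at room temperature.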
IDH1 R132H inh: blocks human mutant IDH1 R132H enzyme; O75874; IDH1-R132H enzyme, NADPH consumption, diaphorase/resazurin fluorescence; Potency, µM (titrated, usually from 76.6 µM), usual class: inhibitors; 0.093% of 390,000 active; AID 602179; further: nearly all actives have a fitted effect of over 65% in size
Target sequence (O75874 whole entry R132H, stated change not applied): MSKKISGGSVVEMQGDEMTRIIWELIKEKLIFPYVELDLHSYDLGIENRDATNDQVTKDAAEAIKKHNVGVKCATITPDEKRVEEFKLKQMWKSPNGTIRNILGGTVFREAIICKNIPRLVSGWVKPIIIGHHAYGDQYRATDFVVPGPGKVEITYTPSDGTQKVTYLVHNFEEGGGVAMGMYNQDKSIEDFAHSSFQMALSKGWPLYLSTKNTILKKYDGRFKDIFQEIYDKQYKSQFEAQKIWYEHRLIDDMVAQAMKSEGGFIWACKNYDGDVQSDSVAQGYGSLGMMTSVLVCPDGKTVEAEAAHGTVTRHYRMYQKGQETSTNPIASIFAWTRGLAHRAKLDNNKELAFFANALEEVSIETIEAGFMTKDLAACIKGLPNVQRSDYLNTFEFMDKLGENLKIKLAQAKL
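IDH1-R132H (0.5 ug/mL dispensed) in pH 7.5 Tris buffer was preincubated 30 min with compound, then given a substrate mix of 0.016 mM NADPH and 2 mM alpha-KG for 80 min at room temperature; remaining NADPH was read by diaphorase/resazurin fluorescence.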
LDHA block: blocks human lactate dehydrogenase A; purified LDHA, NADH/diaphorase-resazurin fluorescence; stronger effect = lower value; activity change, % (values are at about 110 or 230 µM); 0.15% of 480,000 active; AID 1347041; in the data active means activity change below about -30%; inconclusive means mostly about -25% to -30%
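Enzyme activity of human lactate dehydrogenase 5 (2 nM; 0.06 mM NADH, 0.2 mM pyruvate, 5 min, RT) is measured via a resazurin/diaphorase fluorescence readout of residual NADH.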
GLP-1R agonist: agonists of human GLP-1 receptor | HEK293 GLP-1R CRE-luciferase, luminescence, 4-6 h; cells express a hypersensitive GLP-1R form | P43220 | 0.007% of 380,000 active | Potency, µM (doses to about 45.6 µM), actives largely listed as activators
Resorufin autofl: counter-screen for mutant IDH1 inhibitors: fluorescence interference. shares compounds with IDH1 R132H inh. Resorufin detection reagent fluorescence interference, cell-free. inhibition of signal, % at 51.2 µM. 750 tested, under 10 active
WT IDH1 inh: inhibits human wild-type IDH1, mutant selectivity check; 9% of 750 active; shares compounds with IDH1 R132H inh; WT IDH1 enzyme, NADPH diaphorase/resazurin fluorescence; Potency, µM (series often up to 115 µM), usual class: inhibitors; further: nearly all actives have a fitted effect of over 55% in size
Target sequence (O75874 whole entry, looked up): as the sequence (O75874 whole entry R132H, stated change not applied) above, with H132R counted along it
IDH1 R132H conf: confirmation of human mutant IDH1 inhibitors; Potency, µM (doses to about 76.6 µM), most hits filed as inhibitors; shares compounds with IDH1 R132H inh; 83% of 750 active; AID 624002; IDH1 R132H enzyme, NADPH diaphorase/resazurin fluorescence; further: nearly all actives have a fitted effect of over 50% in size
Numbers stand for hits; 0 = inactive; ? = inconclusive; - = no result given. Unless noted, the call rests on the fitted dose curve; in most records, active means well fitted curve in the direction sought with a large enough effect; inconclusive means small, poorly fitted or top-dose-only effect, or another doubt; inactive means no such curve, though single readings can be large; an effect the other way counts as inactive or inconclusive.

SMILES	HEK293 tox	GLP-1R inv ag	PTHR1 agonist	IDH1 R132H inh	LDHA block	GLP-1R agonist	others
CC(=O)OC1CCC2(/C=N/O)[C@H]3CCC4(C)C(C5=CC(=O)OC5)CCC4(O)[C@@H]3CCC2(O)C1 (some centres undefined)	-	-	-	-	0	-
CN(C(=O)CSc1nc2ccc(NC(=O)COc3ccc(Cl)cc3)cc2s1)c1ccccc1	0	5.62µM	0	0	0	-
COc1ccc(-n2nc(C)c3c2NC(=O)CSC3c2cc(OC)c(O)c(OC)c2)cc1 (centres undefined)	-	-	-	-	0	-
N#Cc1ccc(NC(=O)CN2CCc3sccc3C2c2cccs2)cc1Cl (centres undefined)	-	-	-	-	0	-
CN(C)CCN(CC1CCCN(Cc2ccccc2F)C1)C(=O)Cc1ccccc1F (centres undefined)	0	10µM	0	0	0	0
CN1CCN(c2ccccc2N)CC1	0	0	0	0	0	0
C[C@@H]1CN([C@@H](C)CO)S(=O)(=O)c2ccc(Br)cc2O[C@H]1CN(C)C(=O)Nc1ccc(C(F)(F)F)cc1	0	7.9µM	0	?	0	0
COC(=O)C1=C(c2ccc(F)cc2OCc2ccccc2)C[C@@H]2CC[C@H]1N2C(=O)NCc1ccccc1Br	0	0	0	0	0	0
CC(C)CN(CC(C)C)c1ccc(C=C2C(=O)NC(=S)NC2=O)cc1[N+](=O)[O-]	0	?	0	?	0	0	Resorufin autofl=0;WT IDH1 inh=0;IDH1 R132H conf=40µM
O=C(Cc1c[nH]c2ccccc12)N1CCN(C(c2ccccc2)c2ccccc2)CC1	-	-	-	-	0	-
COc1ccc(-c2c(C)c3cc(OC(=O)N(C)C)ccc3oc2=O)cc1	-	-	-	-	-33	-
CCn1cc(C(=O)Nc2cccc3ncccc23)c2ccccc21	-	-	-	-	0	-
CSc1ccc(CN2CCN(C(=O)COc3cccc(C)c3)CC2)cc1	0	?	0	0	0	0
O=c1c2ccccc2nc(-c2ccccc2)n1-c1cccnc1	0	0	0	0	0	0
O=C1NC(=O)C(=Cc2cccc(OCCOc3ccccc3)c2)C(=O)N1	0	?	0	0	-31	0
CC(C)Cn1nc(C(=O)NCC2(N3CCOCC3)CCCCC2)c2ccccc2c1=O	-	-	-	-	0	-
O=C1c2cccc3cccc(c23)C(=O)N1CCN1CCN(CC(O)COCc2ccc(Cl)cc2)CC1 (centres undefined)	?	?	0	0	0	0
O=C(O)CSCC(=O)N(Cc1ccccc1)c1nc(-c2ccccc2)c(-c2ccccc2)s1	0	?	0	?	0	0	Resorufin autofl=0;WT IDH1 inh=0;IDH1 R132H conf=40µM
CCC(C)N1C(=O)/C(=C\c2ccc(N3CCCCCC3)cc2)C(=O)NC1=S (centres undefined)	0	0	0	0	0	0
CCOc1cc(CNCCc2c[nH]c3ccccc23)ccc1OC	-	-	-	-	0	-
CCOC(=O)C1(CCOc2ccccc2)CCN(Cc2ccccc2OC)CC1	0	8.91µM	0	0	0	0
CCN(CC)c1ccc(C=C2C(=O)NC(=S)NC2=O)cc1	0	0	0	0	0	0
[2H]c1c([2H])c([2H])c(-c2nc(N3CCCCCC3)sc2C(=O)c2ccccc2)c([2H])c1[2H]	0	2µM	0	0	0	0
COC(=O)C1=C(c2cccc(OCc3ccccc3)c2)C[C@@H]2CC[C@H]1N2C(=O)NCc1cccc(C(F)(F)F)c1	0	11.2µM	0	0	0	0
Cc1ccc(C[n+]2c(-c3ccc(C)cc3)cc(-c3ccc(C)cc3)cc2-c2ccc(C)cc2)cc1	?	?	0	40µM	0	0	Resorufin autofl=0;WT IDH1 inh=0;IDH1 R132H conf=22µM
SMILES	HEK293 tox	GLP-1R inv ag	PTHR1 agonist	IDH1 R132H inh	LDHA block	GLP-1R agonist	others
CNc1cc(Cl)c2nonc2c1[N+](=O)[O-]	7.9µM	?	0	0	0	0
CCC(C)NCCc1ccccc1 (centres undefined)	-	-	-	-	0	-
O=C(NC1CCSC1=O)c1cccs1 (centres undefined)	-	-	-	-	0	-
CCN(CC)C(=O)c1ccc(NC(=O)c2cccc(C(F)(F)F)c2)cc1	0	?	0	0	0	0
O=C1CC(NC(=O)C(F)(F)F)=NN1c1ccccc1	?	2.5µM	0	0	0	0
N#CC1=C(N)NC(SCC(=O)Nc2ccc(Br)cc2)=C(C#N)C12CCCCC2	?	7.9µM	0	?	0	0	Resorufin autofl=0;WT IDH1 inh=0;IDH1 R132H conf=22µM
O=C1NC(=O)C(=Cc2ccc(-c3ccc(Cl)cc3)o2)C(=O)N1	0	?	0	?	0	0	Resorufin autofl=0;WT IDH1 inh=0;IDH1 R132H conf=40µM
CN1C(=O)/C(=C\c2ccc(N3CCCCCC3)cc2)C(=O)NC1=S	0	0	0	46µM	0	0	Resorufin autofl=0;WT IDH1 inh=0;IDH1 R132H conf=22µM
O=C(CN1CCN(C(=O)Cc2c[nH]c3ccccc23)CC1)NC1CC1	-	-	-	-	0	-
Cn1nc(-c2ccccc2)nc2c(=O)n(C)c(=O)nc1-2	-	-	-	-	0	-
CN(Cc1ccsc1)C(=O)CCl	-	-	-	-	0	-
C=CCOc1ccc(/C=C(\C)[N+](=O)[O-])cc1OC	-	-	-	-	0	-
O=C1NC(=O)C(=Cc2ccc(OCCOc3ccc([N+](=O)[O-])cc3)cc2)C(=O)N1	0	?	0	0	?	0
Cc1cc(=O)oc2cc(OCC(=O)N3CCN(CCO)CC3)c(Cl)cc12	-	-	-	-	0	-
CC(=O)[C@H]1CC[C@H]2[C@@H]3CC=C4C[C@@H](OS(=O)(=O)O)CC[C@]4(C)[C@H]3CC[C@]12C	0	0	0	40µM	0	0	Resorufin autofl=0;WT IDH1 inh=0;IDH1 R132H conf=40µM
CC(=O)c1ccccc1OCC(O)CN1CCN(CCN2C(=O)c3cccc4cccc(c34)C2=O)CC1 (centres undefined)	11µM	?	0	0	0	0
CCC(C)NCCOc1ccc(C(C)(C)c2ccccc2)cc1 (centres undefined)	?	5.01µM	0	0	0	0
O=C(Nc1cccc(C(F)(F)F)c1)OC1CN2CCC1CC2 (centres undefined)	0	?	0	0	0	0
CN1C(=O)C(Cc2ccsc2)C(=O)N(C)C1=O	0	0	28µM	?	0	0
CN1CCC2(CC1)c1ccccc1-c1ccccc12	?	11µM	0	0	0	0

Bioassay records (PubChem)
